# Source: PubChem BioAssay (National Center for Advancing Translational Sciences (NCATS))
# Vaccinia mCherry: qHTS for Stage-Specific Inhibitors of Vaccinia Orthopoxvirus: mCherry Reporter Primary qHTS. Potency, µM (titrated, usually from 36.5 µM), without a hit: top-dose activity change, negative = inhibition, most hits filed as inhibitors. AID 720579, 2013. Vaccinia virus mCherry reporter infection, fluorescence. 0.63% of 310,000 active; calls by dose curve; tested in A549 cells; also: nearly all actives have a fitted effect of over 35% in size
# FMDV inh: High Throughput Screening for Foot and Mouth Disease Virus Antivirals. FMDV antiviral cell-based qHTS. Potency, µM (doses to about 57.9 µM), inactives show top-dose activity change, negative = inhibition, actives largely listed as inhibitors. 1.2% of 410,000 active; calls by dose curve; tested in HEK293T cells; also: read-out not given here; nearly all actives have a fitted effect of over 45% in size
# Lassa entry inh: qHTS for Inhibitors of binding or entry into cells for Lassa Virus. Lassa virus pseudotype entry inhibition, cell reporter. Potency, µM (series often up to 37.9 µM), without a hit: top-dose activity change, negative = inhibition, hits mostly inhibitors. 1.2% of 300,000 active. AID 540256, 2011; calls by dose curve; tested in HEK293 cells; also: nearly all actives have a fitted effect of over 50% in size
# VACV Venus inh: qHTS for Stage-Specific Inhibitors of Vaccinia Orthopoxvirus: Venus Reporter Primary qHTS; Vaccinia virus Venus reporter expression, fluorescence; Potency, µM (highest dose often 36.5 µM), inactives show at the top dose activity change, negative = inhibition, usual class: inhibitors; 0.46% of 330,000 active; AID 720580, 2013; calls by dose curve; tested in A549 cells; also: nearly all actives have a fitted effect of over 30% in size
# Marburg entry inh: qHTS for inhibitors of binding or entry into cells for Marburg Virus; Marburg virus pseudotyped entry inhibition, cell reporter; Potency, µM (highest dose often 37.8 µM), inactives show at the top dose activity change, negative = inhibition, usual class: inhibitors; 1.8% of 300,000 active; AID 540276, 2011; calls by dose curve; tested in HEK293 cells
# * = called active by the depositor; i = inactive; ? = inconclusive; . = not tested or not shown; ! = a repeat was not active; [ ] = remark or other dose. Shown are actives, neighbours in structure and some others; about 3.2% of the full set was active somewhere. % is scaled to controls: 0 for no effect and ±100 for the full control effect; potency is read from the fitted curve at half-maximal effect.
SMILES,Vaccinia mCherry,FMDV inh,Lassa entry inh,VACV Venus inh,Marburg entry inh
O=C(COC(=O)c1c2c(nc3ccccc13)/C(=C/c1ccco1)CC2)NC1CCCC1,?,12%,13µM*,-8%,?
O=C(CSc1ccccn1)Nc1ccc(NC(=O)CSc2ccccn2)cc1,.,-13%,.,.,.
COCCOC(=O)C1=C(C)NC(C)=C(C(=O)OC(C)C)C1c1cccc([N+](=O)[O-])c1 (stereo not given),-27%,-18%,?,-21%,5.6µM*!
O=C1OC2(CCCCC2)CC2=C1[C@H]1O[C@](c3ccsc3)(Cc3c1ccc1ccccc31)O2,.,.,?,.,2%[14.2 µM]
COc1cccc(/C(O)=C2\C(=O)C(=O)N(CCN(C)C)[C@@H]2c2ccc(Br)cc2)c1,.,.,.,.,0%[46.1 µM]
CCCCOc1ccc(CC(=O)N(C)O)cc1,-21%,.,.,-7%,.
CCOC(=O)c1cc2c(c(-c3ccccc3)n1)[C@H](CCO)N(S(=O)(=O)C(C)(C)C)C2,i,-18%,.,-11%,.
CCOC(=O)N/N=C/c1ccc(N(CC)CC)cc1O,?,32%,4.5µM*,?,?
CCN(CC)CCNC(=O)C1(O)c2cc(Br)ccc2NC(=O)N1c1ccccc1 (stereo not given),.,-18%,.,.,.
COCCC1CCCCN1Cc1nc(N2CCCCC2)c2cc(OC)c(OC)cc2n1 (stereo not given),-15%,-3%,.,-1%,.
COC(=O)CSC1=C(C#N)C(c2ccc(C)o2)CC(=O)N1 (stereo not given),-3%,-20%,?,-25%,1.8µM*
CCC(C)Sc1oc(-c2ccco2)nc1S(=O)(=O)c1ccc(C)cc1 (stereo not given),-14%,26%,-10%[46.1 µM],-13%,10µM*
O=c1cc(N2CCCCC2)c(-c2ccccc2)nn1Cc1c(Cl)cccc1Cl,?,?,13µM*,?,?
COc1ccc(C(C(=O)NC2CCCCC2)N(C(=O)CCl)c2ccc(C)cc2)cc1 (stereo not given),-2%,?,?,-26%,?
Cc1ccc(-n2c(C)cc(/C=C3/C(=O)NC(=O)N(C)C3=O)c2C)cc1,-12%,13%,10%,-12%,-1%
Cc1cc(C)cc(NC(=O)[C@H](Cc2c[nH]c3ccccc23)NC(=O)[C@@H]2Cc3ccccc3CN2)c1,-26%,-29%,.,-20%,.
COC(=O)C1=C(C)N(Cc2ccccc2)C(=NCc2cccc(C(F)(F)F)c2)N[C@H]1c1cccc(C(F)(F)F)c1,10µM*,40µM*,.,28µM*,.
COC(=O)/C=c1\s/c(=C(/C#N)C(=O)N2CCCCC2)n(-c2ccccc2)c1=O,.,.,.,.,-33%
CCCSc1nc2cc(OC)c(OC)cc2c(=N)n1CCCN1CCOCC1,?,-20%,?,?,14µM*
CN(C)CC/C=C1\c2cc(F)ccc2CSc2ccccc21,-13%,?,16µM*,?,?
COc1cc2c(c(OC)c1OC)C1(c3ccccc3)CCCCCC1[C@@H]2NC(=O)C(F)(F)F (stereo not given in full),.,.,?,.,-15%[14.2 µM]
CCOC(=O)[C@]12Cc3cc(OC)ccc3[C@H]1N(CC(=O)OC)C(=O)c1cc(OC)ccc12,13%,14µM*,.,0%,.
[Hg+][c]1ccccc1,2µM*,.,.,2µM*,.
CCN(CC)S(=O)(=O)c1ccc(Cl)c(NC(=O)COc2ccc(OC)cc2)c1,-19%,?,?,-5%,2%[46.1 µM]
CC1CN(CCc2ccccc2)c2nc3c(c(=O)n(C)c(=O)n3C)n2C1 (stereo not given),.,6%,.,.,.
SMILES,Vaccinia mCherry,FMDV inh,Lassa entry inh,VACV Venus inh,Marburg entry inh
Cc1ccc(-n2ncc3c(N4CCC5(CC4)OCCO5)ncnc32)c(C)c1,-2%,40µM*,.,-7%,.
COc1ccc(-c2cnc(SCC(=O)Nc3nc(C(C)(C)C)cs3)n2Cc2ccco2)cc1,.,?,13µM*,-17%,?
COc1ccc(N2CCN(/C(=N\S(=O)(=O)c3ccc(C)cc3)Nc3nc(C)cc(C)n3)CC2)cc1,.,23%,8.2µM*,.,-17%
CCC(C)NC(=O)COC(=O)c1csc2c1CCCC2 (stereo not given),-12%,3.5µM*,.,-9%,.
CCCCC(=O)NC(c1ccc(Cl)cc1)c1ccc2cccnc2c1O (stereo not given),6.3µM*,-3%,?,?,4µM*
CCOC(=O)c1c(-c2ccc(-c3ccccc3)cc2)csc1NC(=O)CCN1CCOCC1,?,-25%,10µM*,?,?
CCCC[C@@H](CNC)NC[C@H](Cc1ccc(O)cc1)NCCc1ccc(OCC)cc1,?,-2%,.,13µM*,.
Cc1ccc(NC(=O)c2ccc(NCCCN3CCC(C)CC3)c([N+](=O)[O-])c2)cc1F,-7%,-3%,-10%,-15%,?
COc1cc(CNCCc2ccccc2)cc(Cl)c1OCc1ccccc1,10µM*,?,?,?,?
CCc1ccc2c(c1)C(c1ccc([N+](=O)[O-])cc1)=NNC(c1ccc(C)cc1)=N2,-14%,-11%,0%,-14%,?
O=S(=O)(Cc1noc(-c2ccccc2Cl)n1)c1ccccn1,-1%,34%,?,-20%,?
CC(C)NC(=O)C1CCN(C(=O)c2cc3sccc3n2Cc2ccc(F)cc2)CC1,?,.,?,?,8.2µM*
COc1ccc(OC)c(C(=O)CC2OC(=O)c3ccccc32)c1 (stereo not given),.,14µM*,-4%,.,?
COc1ccccc1/C=C/C(=O)OCC(=O)c1c(N)n(C)c(=O)n(C)c1=O,-16%,-2%,18%,-15%,0.89µM*
COCCNC(=S)N1CCc2cc(OC)c(OC)cc2C1COc1ccc(C(C)C)cc1 (stereo not given),-23%,-26%,?,-24%,13µM*
O=c1nc2n(-c3ccccc3F)c3ccccc3cc-2c(=O)[nH]1,-10%,0%,?,-1%,-16%[46.1 µM]
CCN(CC)S(=O)(=O)c1cccc(C(=O)N/N=C/c2cc(OC)c(O)c(OC)c2)c1,-2%,?,14%,-14%,21%
CC(CCO)Nc1nc2c(c(=O)n(C)c(=O)n2C)n1Cc1ccc(Br)cc1 (stereo not given),-9%,1%,-28%[46.1 µM],-8%,-2%[46.1 µM]
O=C(Nc1cccc(S(=O)(=O)c2cccc(NC(=O)c3ccco3)c2)c1)c1ccco1,7%,35µM*,?,-14%,?
CN(c1ccccc1)S(=O)(=O)c1ccc(NC(=O)c2ccco2)cc1,0%,0%,?,-10%,?
COc1ccc(CCNc2nc3c(c(=O)n(C)c(=O)n3C)n2Cc2ccc(F)cc2)cc1OC,?,16µM*,?,-16%,6.3µM*
Brc1cccc(-c2nnc(SCc3nc4ccccc4[nH]3)o2)c1,10µM*,?,-1%,?,-3%
O=C1CCCC=C1C(O)COCc1ccccc1 (stereo not given),.,.,.,.,3%[14.2 µM]
O=C(c1ccccc1C(F)(F)F)N1CCOc2c(cc(-c3nc4ccccc4s3)cc2OC2CCOC2)C1 (stereo not given),i,0%,.,?,.
C#CCOCCOCCOCCNc1nc(N2CCN(C(=O)CCCCCCCCCCNC(=O)Cn3cc(CCCCCN)nn3)CC2)nc(N2CCN(C(=O)CCCCCCCCCCNC(=O)[C@H]([C@@H](C)CC)n3cc(CCCCCN)nn3)CC2)n1,?,?,.,10µM*,.
O=C(O)C1CCCN1c1nc(-c2ccc(Cl)c(Cl)c2)cc(C(F)(F)F)n1 (stereo not given),?,-26%,?,?,0.5µM*
CCOC(=O)c1cc(S(=O)(=O)Nc2ccccc2)[nH]n1,-7%,30%,?,-5%,.
